Screening results: PubChem, several laboratories
p97 ATPase inh = blocks human p97 ATPase activity; P55072; recombinant p97 ATPase, Kinase-Glo ATP luminescence, 3 h; inhibition, % at 8 µM; 220,000 tested, 0.42% active; in the data active means inhibition above about 15%
LYPLA1 counter = LYPLA1 (human) inhibition in PME1 counter-screen; 320,000 tested, 0.16% active; O75608; recombinant LYPLA1, FP-Rh probe fluorescence polarization; inhibition, % at 5.9 µM;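 active means inhibition above the mean of all tested compounds plus 3 SD, set per campaign, cut at about 14% in these data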;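 further: inhibitors block serine hydrolase probe labeling of LYPLA1 so polarization falls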
Target sequence (O75608 whole entry, looked up): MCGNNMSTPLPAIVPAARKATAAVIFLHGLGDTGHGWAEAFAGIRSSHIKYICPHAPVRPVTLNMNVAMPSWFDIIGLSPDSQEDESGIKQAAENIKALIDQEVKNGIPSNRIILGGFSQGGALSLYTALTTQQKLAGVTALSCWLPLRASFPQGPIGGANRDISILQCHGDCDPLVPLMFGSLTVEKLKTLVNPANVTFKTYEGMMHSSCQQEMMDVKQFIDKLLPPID
Rin1 Abl inh = blocks binding of human Rin1 to Abl. P00519+Q13671. TR-FRET Rin1/Abl binding, biochemical. inhibition, % at 7.35 µM. 360,000 tested, 0.4% active; in the data active means inhibition above about 5%, passing the limit was not always enough
LYPLA2 inh = LYPLA2 (human) inhibition in PME1 counter-screen; recombinant LYPLA2, FP-Rh probe fluorescence polarization; inhibition, % at 5.9 µM; 320,000 tested, 0.38% active; AID 2177;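 active means inhibition above the screen-wide mean plus 3 SD, limit set per campaign, cut at about 26% in these data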
Hck-Nef inh = inhibitors of human Hck kinase activated by Nef | P08631 | AID 463187 | 220,000 tested, 0.68% active | inhibition, % at 20 µM | Recombinant Hck-YEEI plus Nef, Z-Lyte FRET kinase assay;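 active means Hck-Nef kinase inhibition above about 50%, limit read from the data; inactive means inhibition below that limit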
Target sequence (P08631 whole entry, looked up): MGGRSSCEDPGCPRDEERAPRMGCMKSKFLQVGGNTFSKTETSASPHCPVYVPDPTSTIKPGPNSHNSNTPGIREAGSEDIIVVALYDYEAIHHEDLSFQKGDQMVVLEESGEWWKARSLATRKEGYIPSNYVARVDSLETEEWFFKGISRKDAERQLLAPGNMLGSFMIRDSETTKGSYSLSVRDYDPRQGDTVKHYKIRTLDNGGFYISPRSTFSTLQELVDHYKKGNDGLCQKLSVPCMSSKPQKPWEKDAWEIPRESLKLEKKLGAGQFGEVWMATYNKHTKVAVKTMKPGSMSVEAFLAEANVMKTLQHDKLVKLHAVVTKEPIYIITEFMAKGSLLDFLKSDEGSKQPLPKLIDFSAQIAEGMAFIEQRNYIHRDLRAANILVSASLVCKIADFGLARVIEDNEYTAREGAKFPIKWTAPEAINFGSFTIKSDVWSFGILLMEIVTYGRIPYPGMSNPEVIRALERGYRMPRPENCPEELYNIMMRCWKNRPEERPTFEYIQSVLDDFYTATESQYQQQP
PREPL inh = human PREPL enzyme inhibition; recombinant PREPL, fluorescence polarization activity-based probe; inhibition, % at 5.96 µM; 320,000 tested, 0.68% active; Q4J6C6; AID 2751; in the data active means inhibition above about 43%
LYPLA1 confirm = counter-screen for PME1 inhibitors: confirmation of human LYPLA1 inhibitors. shares compounds with LYPLA1 counter. recombinant LYPLA1, FP-Rh probe fluorescence polarization. inhibition, % at 5.9 µM. 480 tested, 69% active;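 active means mean inhibition across replicates above the hit cutoff set in the primary screen, cut at about 15% in these data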;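 further: loss of FP-Rh probe labeling of LYPLA1 seen as lower polarization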
LYPLA2 confirm = LYPLA2 (human) inhibition, confirmation counter-screen; shares compounds with LYPLA2 inh; recombinant LYPLA2, FP-Rh probe fluorescence polarization; inhibition, % at 5.9 µM; 1,100 tested, 72% active; AID 2232;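 active means mean inhibition across replicates above the hit cutoff set in the primary screen, cut at about 26% in these data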;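 further: blocked labeling of the enzyme by serine hydrolase FP-Rh probe lowers polarization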
LYPLA2 ABPP = blocks human acyl-protein thioesterase 2 in gel ABPP | shares compounds with LYPLA2 inh | rhLYPLA2 in mouse brain proteome, gel ABPP FP-Rh | inhibition, % at 20 µM | 150 tested, 30% active | AID 652029;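 active means inhibition of LYPLA2 enzyme probe labeling above about 50%, limit read from the data; inactive means inhibition below that limit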;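 further: loss of FP-Rh probe labeling of the LYPLA2 gel band measured as band density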
Large screens that a line does not name were inactive (follow-up assays come after a bar, where shown). Sampled rows, rich in hits. Any-hit rate of the full collection: about 1.7%.

COc1ccccc1Nc1nc(NCc2ccco2)c2ccccc2n1	none
Cc1cc(OCc2cc(C(=O)N3CCC(Oc4cccnc4)CC3)no2)cc(C)c1Cl	LYPLA1 counter 30.4, LYPLA2 inh 59.5 (no result: p97 ATPase inh, Hck-Nef inh) | LYPLA1 confirm 33.2 | LYPLA2 confirm 62.1
Cc1csc(=O)n1CCC(=O)OCc1nnc(-c2ccc(Cl)cc2)o1	none (no result: p97 ATPase inh, LYPLA1 counter, LYPLA2 inh, Hck-Nef inh, PREPL inh)
CC(=O)N1CCN(c2ccc(NC(=S)NC(=O)c3ccc(C)c([N+](=O)[O-])c3)cc2)CC1	LYPLA1 counter 20.3, LYPLA2 inh 42.8 | LYPLA1 confirm 31.7 | LYPLA2 confirm 55.9
COc1ccc(C(=O)NC(=S)Nc2cccc(NC(=O)c3ccco3)c2)cc1[N+](=O)[O-]	LYPLA1 counter 37.3, LYPLA2 inh 47.6 | LYPLA1 confirm inactive | LYPLA2 confirm inactive
CCN(CC)CCN1c2ccccc2Sc2ccccc21	none (no result: p97 ATPase inh, Hck-Nef inh)
COc1ccccc1-n1cc(C(=O)NCC(=O)N2CCN(Cc3ccccc3)CC2)c2ccccc2c1=O	LYPLA1 counter 16.4, LYPLA2 inh 84.1 | LYPLA1 confirm 21.7 | LYPLA2 confirm 80.9
Cc1ccc(S(=O)(=O)c2cc3c(=O)n4ccccc4nc3n(C3CCCCC3)c2=N)cc1	none (no result: p97 ATPase inh, Hck-Nef inh)
Cc1ccc(Nc2nc(-c3sc(N)nc3C)cs2)cc1	none (no result: p97 ATPase inh, LYPLA1 counter, LYPLA2 inh, Hck-Nef inh, PREPL inh)
O=C(c1ccc2n[nH]nc2c1)N1CCN(c2ccc(C(F)(F)F)cn2)CC1	LYPLA1 counter 66.5, LYPLA2 inh 61.9 (no result: p97 ATPase inh, Hck-Nef inh) | LYPLA1 confirm 57.7 | LYPLA2 confirm 70.1
CNC(=S)N1N=C(c2cccs2)CC1c1ccc(OC)cc1 (stereo not given)	none (no result: p97 ATPase inh, Hck-Nef inh)
CSc1nsc(/C=C/Nc2ccc(O)cc2C)c1C#N	LYPLA1 counter 21.6, LYPLA2 inh 30.3 | LYPLA1 confirm inactive | LYPLA2 confirm inactive
CS(=O)(=O)c1ccc(N2CCN(S(=O)(=O)c3cccs3)CC2)c([N+](=O)[O-])c1	none (no result: p97 ATPase inh, Hck-Nef inh)
O=[N+]([O-])c1ccc(N2CCC(=NOCc3ccc(Cl)cc3)CC2)cc1	LYPLA1 counter 58.3, LYPLA2 inh 77.5 | LYPLA1 confirm 70.2 | LYPLA2 confirm 74.6
NC(=O)C1=C[C@@H](c2ccc(C(F)(F)F)cc2)C[C@@H](OCc2ccc(CO)cc2)O1	none
Cc1ccccc1Oc1ccc2c(c1)[C@@H]1C[C@H](N(C)C(=O)c3ccc(C#N)cc3)[C@H]([C@H](C)O)C(=O)N1CC2	none (no result: p97 ATPase inh, LYPLA1 counter, LYPLA2 inh, Hck-Nef inh, PREPL inh)
COc1ccc(N2CCN(C(=O)CCCCCn3c(=O)[nH]c4ccsc4c3=O)CC2)cc1	LYPLA1 counter 18.6, LYPLA2 inh 26.6 | LYPLA1 confirm 45.5 | LYPLA2 confirm 28.7
CC(C)Cc1nnc(NC(=O)C2CSC3(C)CCC(=O)N23)s1 (stereo not given)	none (no result: p97 ATPase inh, Hck-Nef inh)
Cc1ccc(-c2noc(C3CCCN(C(=O)c4ccc(C(C)(C)C)cc4)C3)n2)o1 (stereo not given)	LYPLA1 counter 20.2, LYPLA2 inh 36.1 (no result: p97 ATPase inh, Hck-Nef inh) | LYPLA1 confirm 23.4 | LYPLA2 confirm 37.0
Cc1cc(SCc2ccc(Br)cc2)nc(=O)[nH]1	none (no result: p97 ATPase inh, Hck-Nef inh)
CC(C)(C)OC(=O)NCCCCCc1nnc(SCc2c(F)cccc2Cl)o1	LYPLA1 counter 24.8, LYPLA2 inh 40.4 | LYPLA1 confirm 40.6 | LYPLA2 confirm 43.6
CC(=O)Nc1ccc(Nc2c3c4c(cccc4n(C)c2=O)C(=O)c2ccccc2-3)cc1	LYPLA1 counter 20.8, LYPLA2 inh 28.9 | LYPLA1 confirm inactive | LYPLA2 confirm inactive
COc1ccc(C(=O)NC(=S)Nc2ccc(N3CCN(C(C)=O)CC3)cc2)cc1[N+](=O)[O-]	LYPLA1 counter 54.8, LYPLA2 inh 70.2 | LYPLA1 confirm 63.1 | LYPLA2 confirm 75.1
CCN(CC)c1ccc2cc(C(N)=O)c(=N)oc2c1	none
COc1cccc2c1C(=O)c1c(O)c3c(c(O)c1C2=O)C[C@](O)(C(C)=O)C[C@H]3O[C@@H]1C[C@@H](N)[C@@H](O)[C@@H](C)O1	LYPLA1 counter 63.7, LYPLA2 inh 49.7 (no result: p97 ATPase inh, Hck-Nef inh) | LYPLA1 confirm 64.2 | LYPLA2 confirm 40.7
Cc1nc2ccccc2c(=O)n1/N=C/c1ccccc1O	none
CC(=O)N1CCC2(CC1)C/C(=N\NC(=S)Nc1ccc(C)cc1)c1cc(O)ccc1O2	LYPLA1 counter 22.4, LYPLA2 inh 49.5 | LYPLA1 confirm 31.5 | LYPLA2 confirm 54.1
COc1ccc2ccccc2c1C(O)c1nccn1C (stereo not given)	LYPLA1 counter 23.9, LYPLA2 inh 29.6 | LYPLA1 confirm 14.8 | LYPLA2 confirm inactive
CC(C)C[C@H]1CNC(=S)N1CC1CCN(CCCC2CCCCC2)CC1	none (no result: p97 ATPase inh, LYPLA1 counter, LYPLA2 inh, Hck-Nef inh, PREPL inh)
COc1ccc(OC)c(NC(=O)c2cc3n(n2)C(C(F)(F)F)CC(c2ccc4c(c2)OCO4)N3)c1 (stereo not given)	none
O=C(COC(=O)Cc1ccc(Br)cc1)NC1CCCC1	none (no result: p97 ATPase inh, LYPLA1 counter, LYPLA2 inh, Hck-Nef inh)
CCCCNc1c2c3c(cccc3n(C)c1=O)C(=O)c1ccccc1-2	LYPLA1 counter 41.9, LYPLA2 inh 54.5 | LYPLA1 confirm 39.1 | LYPLA2 confirm 37.1
O=c1[nH]c(/C=C/c2ccc([N+](=O)[O-])cc2)c([N+](=O)[O-])c(=O)[nH]1	none (no result: p97 ATPase inh, LYPLA1 counter, LYPLA2 inh, Hck-Nef inh, PREPL inh)
COc1ccccc1CSc1nc2c(c(=O)n(C)c(=O)n2C)n1C	none (no result: p97 ATPase inh, LYPLA1 counter, LYPLA2 inh, Hck-Nef inh, PREPL inh)
COc1ccc(CN(C)CC(=O)NCC(=O)Nc2c(C)cccc2C)cc1	none (no result: p97 ATPase inh, Hck-Nef inh)
CC(=O)c1ccc(N2CCN(C(=O)c3ccc(C(=O)c4ccccc4)cc3)CC2)cc1	LYPLA1 counter 20.6, LYPLA2 inh 55.4 (no result: p97 ATPase inh, Hck-Nef inh) | LYPLA1 confirm 36.0 | LYPLA2 confirm 64.9
COc1ccc(CN2CCN(C(=O)Cn3nc(C(=O)O)c4ccccc4c3=O)CC2)cc1F	LYPLA1 counter 16.8, LYPLA2 inh 57.1 (no result: p97 ATPase inh, Hck-Nef inh) | LYPLA1 confirm 15.0 | LYPLA2 confirm 63.0 | LYPLA2 ABPP inactive
COc1cc(C2C(C#N)=C(N)Oc3n[nH]c(C)c32)cc2c1OCO2 (stereo not given)	none
Cc1cc(C(=O)Nc2cc(Br)ccc2O)on1	none (no result: p97 ATPase inh, Hck-Nef inh)
Cc1ccc(C(=O)ON=C2CCN(c3ccc([N+](=O)[O-])cc3)CC2)cc1	LYPLA1 counter 23.0, LYPLA2 inh 55.0 | LYPLA1 confirm 28.5 | LYPLA2 confirm 47.1
CCN(CC)C(=O)C1c2ccccc2Oc2ccccc21	LYPLA1 counter 57.6, LYPLA2 inh 72.1, PREPL inh 54.2 (no result: p97 ATPase inh, Hck-Nef inh) | LYPLA1 confirm inactive | LYPLA2 confirm inactive
